Measured values as given in the antibiotic and cytotoxicity screens of Wong et al. (2023).
Out of some 39,000 compounds screened, about 1,500 (3.8%) were called active. This is one part of a sample in which actives are shown more often than they occur.

These compounds were tested on HSkMC (human skeletal muscle cells) (assay: cytotoxicity call (relative viability < 0.9)). Details: 10 µM.

Compound	cytotoxicity call
CC(=O)N1CCO[C@H]2CCN(C(=O)c3cn(C)cn3)C[C@H]21	inactive
CC(C)CCCC(C)C1CCC2C3CC(=O)C4CC(O)CCC4(C)C3CCC12C (stereo not drawn) [5alpha-CHOLESTAN-3beta-OL-6-ONE ]	inactive
C[C@H]1CN([C@@H](C)CO)C(=O)Cc2cc(NC(=O)Nc3ccc(Cl)c(Cl)c3)ccc2O[C@H]1CN(C)S(=O)(=O)c1ccc(Cl)cc1	active
C[C@@H]1CCCCO[C@H](CN(C)CC2CCCCC2)[C@H](C)CN([C@@H](C)CO)C(=O)c2cc(NC(=O)Nc3ccc(C(F)(F)F)cc3)ccc2O1	active
C[C@H]1CN([C@@H](C)CO)C(=O)c2cc(NC(=O)Cn3cnnn3)ccc2O[C@@H]1CN(C)Cc1ccc(-c2ccccc2)cc1	inactive
CCCC#Cc1cnc2c(c1)C(=O)N([C@@H](C)CO)C[C@H](C)[C@H](CN(C)C(=O)c1ccc3c(c1)OCO3)O2	inactive
COc1ccc(C(=O)O)c(O)c1OC	inactive
COc1ccc(S(=O)(=O)Nc2ccc3c(c2)CC(=O)N([C@H](C)CO)C[C@@H](C)[C@H](CN(C)Cc2ccc(-c4ccccc4)cc2)O3)cc1	active
CC(C)N1CC[C@@H](CN(C)Cc2ccc(Cl)cc2)Oc2c(NC(=O)c3ccncc3)cccc2C1=O	inactive
CN1C(=O)C[C@H](C(=O)O)[C@H]1c1cccnc1	inactive
C[C@H]1CN([C@@H](C)CO)C(=O)Cc2cc(NC(=O)Nc3ccc(C(F)(F)F)cc3)ccc2O[C@@H]1CN(C)Cc1ccc(C(F)(F)F)cc1	active
COc1ccc(NC(=O)Nc2ccc3c(c2)C(=O)N([C@@H](C)CO)C[C@@H](C)[C@H](CN(C)C(=O)Nc2cccc4ccccc24)O3)cc1	inactive
C[C@H](O)C#Cc1ccc2c(c1)O[C@H](CN(C)C(=O)Nc1ccccc1)[C@H](C)CN([C@H](C)CO)S2(=O)=O	inactive
O=C(O)C1CCC1	inactive
COC(=O)C1(C)CCCC2(C)c3ccc(O)c(C(C)C)c3CCC12 (stereo not drawn)	active
COc1ccc(S(=O)(=O)Nc2ccc3c(c2)CC(=O)N([C@@H](C)CO)C[C@@H](C)[C@H](CN(C)Cc2ccc(Cl)c(Cl)c2)O3)cc1	inactive
Cc1cc(C)n([C@@H](C)CN)n1	inactive
C[C@@H]1CN([C@H](C)CO)C(=O)c2cc(NC(=O)Cc3cn(C)c4ccccc34)ccc2O[C@H]1CN(C)Cc1ccc(C(F)(F)F)cc1	inactive
CCS(=O)(=O)Nc1ccc2c(c1)C(=O)N(C)[C@@H]1CC[C@H](CC(=O)N[C@H]3CCN(Cc4ccccc4)C3)O[C@H]1CO2	inactive

Compound	cytotoxicity call
C[C@@H]1CN([C@@H](C)CO)C(=O)Cc2cc(NC(=O)Cc3ccccc3)ccc2O[C@@H]1CN(C)Cc1ccc(C(F)(F)F)cc1	active
CO[C@H]1CN(C)C(=O)c2cc(NC(=O)c3ccc(F)cc3)ccc2OC[C@@H](C)N(C(=O)CN(C)C)C[C@@H]1C	inactive
Cc1ccc2cccc(OCCOc3ccccc3C(C)C)c2n1	inactive
C[C@H]1CN([C@@H](C)CO)C(=O)c2c(c3ccccc3n2C)-c2ccccc2CO[C@@H]1CN(C)Cc1ccc(C(F)(F)F)cc1	inactive
COc1ccc(CCNC(=O)[C@@]2(Sc3ccc(C)cc3)CC(=O)N(C(C)C)[C@@H]2c2ccc(CO)cc2)cc1	inactive
NC(=O)[C@H]1CCCCN1	inactive
COc1ccc(S(=O)(=O)Nc2ccc3c(c2)C(=O)N([C@@H](C)CO)C[C@@H](C)[C@@H](CN(C)C(=O)NC2CCCCC2)OCCCC[C@H](C)O3)cc1	inactive
COc1ccc(NC(=O)Nc2ccc3c(c2)C(=O)N([C@@H](C)CO)C[C@H](C)[C@H](CN(C)C(=O)C2CCCCC2)OCCCC[C@H](C)O3)cc1	inactive
O=C(C[C@@H]1C[C@H]2c3cc(NC(=O)Nc4ccc(C(F)(F)F)cc4)ccc3O[C@H]2[C@H](CO)O1)NCCc1ccccc1	active
CNC(=O)C[C@@H]1CC[C@@H]2[C@H](COc3ccc(NC(=O)c4ccc(C(F)(F)F)cc4)cc3C(=O)N2C)O1	inactive
C=c1cc(C)ccc1=C1NN=C(NC(C)=O)O1	inactive
C[C@@H]1CN([C@@H](C)CO)S(=O)(=O)c2ccc(-c3cncnc3)cc2O[C@H]1CN(C)C(=O)C1CCCCC1	inactive
C[C@@H]1CCCCO[C@@H](CN(C)C(=O)Nc2cccc3ccccc23)[C@H](C)CN([C@@H](C)CO)C(=O)c2cc(NC(=O)Nc3cccc4ccccc34)ccc2O1	active
CC(C)NC(=O)Nc1cccc2c1O[C@@H](CN(C)S(=O)(=O)c1cccs1)[C@@H](C)CN([C@@H](C)CO)C2=O	inactive
C[C@H]1CN([C@@H](C)CO)C(=O)c2cccc(NC(=O)Nc3ccc(C(F)(F)F)cc3)c2O[C@@H]1CN(C)S(=O)(=O)c1ccc(F)cc1	inactive
CN1C(=O)c2cc(NC(=O)C3CCCC3)ccc2OC[C@H]2O[C@@H](CC(=O)NCCc3ccncc3)CC[C@@H]21	inactive
COc1cccc(NC(=O)N(C)C[C@@H]2OCc3ccccc3-c3c(n(C)c4ccccc34)C(=O)N([C@@H](C)CO)C[C@H]2C)c1	inactive
C[C@@H]1CN([C@@H](C)CO)C(=O)c2cc(NC(=O)Nc3cccc4ccccc34)ccc2O[C@@H](C)CCCCO[C@H]1CN(C)CC1CCCCC1	active
COc1ccc2c3c([nH]c2c1)[C@H](CO)N(CC1CCCCC1)C[C@]13CCN(CC1)C(=O)Nc1cccc(c1)F	inactive
